# Source: the supplement of paper PMC12282887
# ± gives the standard deviation of the averaged measurements.
# Experiments:
# Experiment in all cases: promoter activity interaction Z-score (Lux/OD deviation from empty-vector control); higher = stronger promoter induction by the compound
# [1] = system: E. coli BW25113 acrABp lux reporter
# In short: (§1)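 E. coli BW25113, as wild type or one of three single-gene deletion strains, carried low-copy luxCDABE promoter reporters and grew in 40 µl LB Lennox in 384-well plates at 37°C, with OD600 and luminescence read every 30 min for 12 h. Each compound was run at four 1:2 dilutions in biological duplicates, integration spanned 0–8 h for wild type and 1–9 h for deletion strains, and wells under 10% of the median growth value were dropped. The score is the Z-transformed residual of growth-normalised luminescence fitted against a control.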
# [2] = system: E. coli BW25113 marRABp lux reporter
# In short: as §1
# [3] = system: E. coli BW25113 micFp lux reporter
# In short: as §1
# [4] = system: E. coli BW25113 ompFp lux reporter
# In short: as §1
# [5] = system: E. coli BW25113 robp lux reporter
# In short: as §1
# [6] = system: E. coli BW25113 soxSp lux reporter
# In short: as §1
# [7] = system: E. coli BW25113 tolCp lux reporter
# In short: as §1
# [8] = 0.45 µg/ml, genetic background: wild type
# [9] = 0.45 µg/ml, genetic background: ΔmarA
# [10] = 0.45 µg/ml, genetic background: Δrob
# [11] = 0.45 µg/ml, genetic background: ΔsoxS
# [12] = 0.89 µg/ml, genetic background: wild type
# [13] = 0.89 µg/ml, genetic background: ΔmarA
# [14] = 0.89 µg/ml, genetic background: Δrob
# [15] = 0.89 µg/ml, genetic background: ΔsoxS
# [16] = 1.8 µg/ml, genetic background: wild type
# [17] = 1.8 µg/ml, genetic background: ΔmarA
# [18] = 1.8 µg/ml, genetic background: Δrob
# [19] = 1.8 µg/ml, genetic background: ΔsoxS
# [20] = 3.6 µg/ml, genetic background: wild type
# [21] = 3.6 µg/ml, genetic background: ΔmarA
# [22] = 3.6 µg/ml, genetic background: ΔsoxS
# [23] = 3.6 µg/ml, genetic background: Δrob
smiles,measurement,setting,value
O=C1CN(/N=C/c2ccc([N+](=O)[O-])o2)C(=O)N1 [Nitrofurantoin],promoter activity interaction Z-score,[1]; [8],0.0114 ± 0.17
same,promoter activity interaction Z-score,[1]; [9],0.119 ± 1.2
same,promoter activity interaction Z-score,[1]; [10],0.336 ± 0.34
same,promoter activity interaction Z-score,[1]; [11],0.0185 ± 0.49
same,promoter activity interaction Z-score,[1]; [12],-0.124 ± 0.043
same,promoter activity interaction Z-score,[1]; [13],0.483 ± 1.2
same,promoter activity interaction Z-score,[1]; [14],0.267 ± 0.28
same,promoter activity interaction Z-score,[1]; [15],-0.258 ± 0.11
same,promoter activity interaction Z-score,[1]; [16],0.24 ± 0.28
same,promoter activity interaction Z-score,[1]; [17],-0.0961 ± 0.62
same,promoter activity interaction Z-score,[1]; [18],0.562 ± 0.54
same,promoter activity interaction Z-score,[1]; [19],0.221 ± 0.13
same,promoter activity interaction Z-score,[1]; [20],5.63 ± 1.8
same,promoter activity interaction Z-score,[1]; [21],1.31 ± 1.1
same,promoter activity interaction Z-score,[1]; [22],1.31
same,promoter activity interaction Z-score,[2]; [8],0.183 ± 0.32
same,promoter activity interaction Z-score,[2]; [9],0.105 ± 0.23
same,promoter activity interaction Z-score,[2]; [10],0.131 ± 0.13
same,promoter activity interaction Z-score,[2]; [11],0.198 ± 0.24
same,promoter activity interaction Z-score,[2]; [12],0.503 ± 0.047
same,promoter activity interaction Z-score,[2]; [13],0.249 ± 0.27
same,promoter activity interaction Z-score,[2]; [14],0.252 ± 0.052
same,promoter activity interaction Z-score,[2]; [15],0.0792 ± 0.11
same,promoter activity interaction Z-score,[2]; [16],1.04 ± 0.38
same,promoter activity interaction Z-score,[2]; [17],0.658 ± 0.16
same,promoter activity interaction Z-score,[2]; [18],1.16 ± 0.11
same,promoter activity interaction Z-score,[2]; [19],0.447 ± 0.016
same,promoter activity interaction Z-score,[2]; [20],7.36 ± 0.64
same,promoter activity interaction Z-score,[2]; [21],4.45 ± 1.7
same,promoter activity interaction Z-score,[2]; [23],12.8 ± 0.43
same,promoter activity interaction Z-score,[2]; [22],12.2
same,promoter activity interaction Z-score,[3]; [8],-0.201 ± 0.35
same,promoter activity interaction Z-score,[3]; [9],-0.0627 ± 0.036
same,promoter activity interaction Z-score,[3]; [10],-0.0214 ± 0.074
same,promoter activity interaction Z-score,[3]; [11],0.0613 ± 0.061
same,promoter activity interaction Z-score,[3]; [12],-0.0281 ± 0.071
same,promoter activity interaction Z-score,[3]; [13],0.0181 ± 0.016
same,promoter activity interaction Z-score,[3]; [14],0.0629 ± 0.06
same,promoter activity interaction Z-score,[3]; [15],-0.168 ± 0.14
same,promoter activity interaction Z-score,[3]; [16],-0.0112 ± 0.03
same,promoter activity interaction Z-score,[3]; [17],-0.163 ± 0.13
same,promoter activity interaction Z-score,[3]; [18],0.113 ± 0.19
same,promoter activity interaction Z-score,[3]; [19],0.261 ± 0.17
same,promoter activity interaction Z-score,[3]; [20],-0.0667 ± 0.48
same,promoter activity interaction Z-score,[3]; [21],-0.232 ± 0.11
same,promoter activity interaction Z-score,[3]; [23],1.15 ± 0.47
same,promoter activity interaction Z-score,[3]; [22],0.96
same,promoter activity interaction Z-score,[4]; [8],-0.15 ± 0.13
same,promoter activity interaction Z-score,[4]; [9],-0.453 ± 0.32
same,promoter activity interaction Z-score,[4]; [10],-0.0497 ± 0.041
same,promoter activity interaction Z-score,[4]; [11],0.0722 ± 0.049
same,promoter activity interaction Z-score,[4]; [12],-0.0847 ± 0.24
same,promoter activity interaction Z-score,[4]; [13],-0.089 ± 0.056
same,promoter activity interaction Z-score,[4]; [14],-0.35 ± 0.18
same,promoter activity interaction Z-score,[4]; [15],-0.556 ± 0.079
same,promoter activity interaction Z-score,[4]; [16],-0.226 ± 0.099
same,promoter activity interaction Z-score,[4]; [17],-0.21 ± 0.076
same,promoter activity interaction Z-score,[4]; [18],0.603 ± 0.17
same,promoter activity interaction Z-score,[4]; [19],0.0583 ± 0.32
same,promoter activity interaction Z-score,[4]; [20],-2.5
same,promoter activity interaction Z-score,[4]; [21],1.3 ± 0.68
same,promoter activity interaction Z-score,[4]; [23],3.89
same,promoter activity interaction Z-score,[4]; [22],-0.534
same,promoter activity interaction Z-score,[5]; [8],0.114 ± 0.034
same,promoter activity interaction Z-score,[5]; [9],0.455 ± 0.074
same,promoter activity interaction Z-score,[5]; [10],0.575 ± 0.24
same,promoter activity interaction Z-score,[5]; [11],0.737 ± 0.98
same,promoter activity interaction Z-score,[5]; [12],0.053 ± 0.093
same,promoter activity interaction Z-score,[5]; [13],1.12 ± 0.13
same,promoter activity interaction Z-score,[5]; [14],-0.308 ± 0.14
same,promoter activity interaction Z-score,[5]; [15],0.326 ± 0.87
same,promoter activity interaction Z-score,[5]; [16],-0.109 ± 0.28
same,promoter activity interaction Z-score,[5]; [17],-0.423 ± 0.23
same,promoter activity interaction Z-score,[5]; [18],-0.197 ± 0.6
same,promoter activity interaction Z-score,[5]; [19],0.0845 ± 0.42
same,promoter activity interaction Z-score,[5]; [20],-0.125 ± 0.22
same,promoter activity interaction Z-score,[5]; [21],-0.424 ± 0.58
same,promoter activity interaction Z-score,[5]; [22],0.453 ± 1.5
same,promoter activity interaction Z-score,[6]; [8],0.0106 ± 0.12
same,promoter activity interaction Z-score,[6]; [9],-0.137 ± 0.086
same,promoter activity interaction Z-score,[6]; [10],-0.0668 ± 0.14
same,promoter activity interaction Z-score,[6]; [11],0.0402 ± 0.15
same,promoter activity interaction Z-score,[6]; [12],0.102 ± 0.0085
same,promoter activity interaction Z-score,[6]; [13],0.0915 ± 0.093
same,promoter activity interaction Z-score,[6]; [14],0.0454 ± 0.22
same,promoter activity interaction Z-score,[6]; [15],0.0812 ± 0.0067
same,promoter activity interaction Z-score,[6]; [16],0.0189 ± 0.12
same,promoter activity interaction Z-score,[6]; [17],-0.113 ± 0.12
same,promoter activity interaction Z-score,[6]; [18],-0.00251 ± 0.13
same,promoter activity interaction Z-score,[6]; [19],0.294 ± 0.093
same,promoter activity interaction Z-score,[6]; [20],0.367 ± 0.26
same,promoter activity interaction Z-score,[6]; [21],0.0789 ± 0.17
same,promoter activity interaction Z-score,[6]; [23],-0.00598 ± 0.3
same,promoter activity interaction Z-score,[6]; [22],0.987 ± 0.11
same,promoter activity interaction Z-score,[7]; [8],-0.752 ± 0.08
same,promoter activity interaction Z-score,[7]; [9],-0.242 ± 1.3
same,promoter activity interaction Z-score,[7]; [10],-0.5 ± 0.78
same,promoter activity interaction Z-score,[7]; [11],-0.5485 ± 0.0052
same,promoter activity interaction Z-score,[7]; [12],0.445 ± 0.35
same,promoter activity interaction Z-score,[7]; [13],0.287 ± 1.1
same,promoter activity interaction Z-score,[7]; [14],-0.164 ± 0.15
same,promoter activity interaction Z-score,[7]; [15],-0.317 ± 0.33
same,promoter activity interaction Z-score,[7]; [16],-0.711 ± 0.13
same,promoter activity interaction Z-score,[7]; [17],-0.75 ± 0.79
same,promoter activity interaction Z-score,[7]; [18],0.238 ± 0.13
same,promoter activity interaction Z-score,[7]; [19],0.385 ± 1.6
same,promoter activity interaction Z-score,[7]; [20],1.24 ± 0.17
same,promoter activity interaction Z-score,[7]; [21],-1.22 ± 0.056
same,promoter activity interaction Z-score,[7]; [23],0.356 ± 0.69
same,promoter activity interaction Z-score,[7]; [22],0.0431 ± 0.49
